The whole screen tested about 1,500 compounds, of which about 1,400 (93%) were called active. The set was probably picked from earlier hits. A selection follows. Entries with a potency or affinity are not part of this list. Unmarked numbers belong to inactive results. No rule for the calls is given here.
Assay: growth suppression of beta-catenin-knockout colon cells, dose response, cell-based, HCT116, human colon tumor (AID 1045)
Settings: CellTiter-Glo, 60 h; series mostly up to 30 µM; viability: at the top concentration

**Q.** With `O=C(COC(=O)c1c2c(nc3ccccc13)CCCC2)Nc1ccc2c(c1)OCO2` as the molecule, how does the “viability” value read?
**A.** 83.9%

**Q.** Which “viability” value does the source give for `O=C(COC(=O)c1cccnc1Nc1cccc(C(F)(F)F)c1)NCc1ccc2c(c1)OCO2` here?
**A.** 84.7%

**Q.** For `CCOC(=O)Cn1c2ccccc2c2nc3ccccc3nc21`, which “viability” value is on record?
**A.** 89.9%

**Q.** With `Cc1ccc(Cn2nc(C)c(NC(=O)CSc3nc4c(c(C(F)(F)F)n3)CCc3ccccc3-4)c2C)cc1` as the molecule, how does the “viability” value read?
**A.** 90.2%

**Q.** With `COc1ccc(CCn2c(N)c(C(=O)NCc3ccco3)c3nc4ccccc4nc32)cc1OC` as the molecule, how does the “viability” value read?
**A.** 81.8%

**Q.** With `COc1ccccc1CN=Cc1[nH]c2ccc(Br)c(Cl)c2c1O` as the molecule, how does the “viability” value read?
**A.** 80.3%

**Q.** For `COc1ccc(C(=O)OCC(=O)c2cc(OC)ccc2OC)c(OC)c1`, which “viability” value is on record?
**A.** 88.4%

**Q.** Which “viability” value does the source give for `O=C1[C@H]2[C@H]3[C@H](O)[C@H](O)C/C(=N\OC[C@@H](O)COCc4ccco4)[C@@H]3CC[C@H]2C(=O)N1c1ccc(F)cc1F` here?
**A.** 93.9%

**Q.** Which “viability” value does the source give for `CCCNC(=O)OC[C@H]1O[C@H](CCO/N=C/[C@@H](NS(=O)(=O)c2ccc(C)cc2)[C@H](C)/C=C/CC(=O)OC)C=C[C@@H]1Oc1ccc(OC)cc1` here?
**A.** 90.3%

**Q.** For `O=C(Nc1ccccc1Cl)NC1(C(=O)N2CCCC2)CCCCC1`, which “viability” value is on record?
**A.** 94.7%

**Q.** With `Cc1ccc(C(=O)c2coc3c2C(=O)C(=O)c2ccccc2-3)cc1` as the molecule, how does the “viability” value read?
**A.** 91.4%

**Q.** Which “viability” value does the source give for `CCCC(=O)Nc1sc2c(c1C#N)CCCCC2` here?
**A.** 98.2%

**Q.** With `CCN1CCN(Cc2ccc(OCc3ccccc3)cc2)CC1` as the molecule, how does the “viability” value read?
**A.** 86.3%

**Q.** With `S=C(NCCc1ccc(Cl)cc1)Nc1ccc(Cl)cc1Cl` as the molecule, how does the “viability” value read?
**A.** 84.2%

**Q.** With `O=C(Nc1cccc(C(F)(F)F)c1)NC1CCCCC1` as the molecule, how does the “viability” value read?
**A.** 93.5%

**Q.** Which “viability” value does the source give for `C=C1C(O)C[C@H]2C(=C)CCC3[C@H](OC(=O)[C@]3(O)CO)[C@@H]12` (stereo partly drawn) here?
**A.** 103%

**Q.** For `Cc1ccc2cc3cc(C(=O)NCc4ccc5c(c4)OCO5)oc3nc2c1`, which “viability” value is on record?
**A.** 90.1%

**Q.** With `Nc1nnc(SCc2ccc(Cl)cc2)s1` as the molecule, how does the “viability” value read?
**A.** 91.9%

**Q.** Which “viability” value does the source give for `O=C(NC(=S)Nc1ccc2c(c1)OCO2)c1ccc(Cl)cc1` here?
**A.** 87.5%

**Q.** With `COC(=O)CN1C(C)=Nc2ccc(Br)cc2C1c1ccccc1` (stereo not drawn) as the molecule, how does the “viability” value read?
**A.** 91.8%

**Q.** Which “viability” value does the source give for `COC(=O)C1=C(C)N(Cc2ccco2)C(=O)N[C@@H]1c1cccc(C(F)(F)F)c1` here?
**A.** 83%

**Q.** Which “viability” value does the source give for `CCN1CCN(c2cc(C)c3cc(NC(=O)c4ccc5c(c4)OCO5)ccc3n2)CC1` here?
**A.** 87.7%

**Q.** For `CCN(CC)S(=O)(=O)c1ccc(NC2CCCc3ccccc32)nc1` (stereo not drawn), which “viability” value is on record?
**A.** 83.6%

**Q.** For `COc1ccc(-c2cc(C(F)(F)F)nc(S(C)(=O)=O)n2)cc1OC`, which “viability” value is on record?
**A.** 81.2%

**Q.** With `O=C(Nc1cccc(-c2nnc(-c3ccccc3)o2)c1)C1CCCCC1` as the molecule, how does the “viability” value read?
**A.** 95.4%

**Q.** With `Cc1ccccc1NC(=O)c1ccc2c(c1)OCCO2` as the molecule, how does the “viability” value read?
**A.** 88.1%

**Q.** Which “viability” value does the source give for `CSc1n[nH]c(NCc2cccs2)n1` here?
**A.** 102%

**Q.** For `Cc1cc(C)n(C(=O)CNc2ccc(C)c(C)c2)n1`, which “viability” value is on record?
**A.** 91.1%

**Q.** For `CCCC/C(C)=N\NC(=O)CNS(=O)(=O)c1ccc([N+](=O)[O-])cc1`, which “viability” value is on record?
**A.** 97.5%

**Q.** With `COc1ccc(-n2c(O)c(/C=N/NS(=O)(=O)c3ccc(C)cc3)c3ccccc3c2=O)cc1OC` as the molecule, how does the “viability” value read?
**A.** 80.6%

**Q.** For `COCCN1C(=O)c2oc3ccccc3c(=O)c2C1c1ccc(OC)c(OC)c1` (stereo not drawn), which “viability” value is on record?
**A.** 89.8%

**Q.** With `O=C(Nc1cccc(C(F)(F)F)c1)/C(=C\c1ccco1)NC(=O)c1cccs1` as the molecule, how does the “viability” value read?
**A.** 82%

**Q.** With `O=C(Nc1ccc(-c2nc3ccccc3o2)cc1)c1cccnc1` as the molecule, how does the “viability” value read?
**A.** 103%

**Q.** For `O=C(NCc1ccco1)C1CCN(S(=O)(=O)Cc2ccccc2)CC1`, which “viability” value is on record?
**A.** 98.3%

**Q.** Which “viability” value does the source give for `CCOC(=O)c1c(-c2ccc(C)cc2)csc1NC(=O)/C(C#N)=C/c1ccc(O)c(OC)c1` here?
**A.** 90.9%

**Q.** For `CCn1c(Cc2ccc(OC)cc2)nnc1SCC(=O)Nc1cccc(C(=O)OC)c1`, which “viability” value is on record?
**A.** 103%

**Q.** For `Cc1ccc(C(=O)NCCc2nnc(SCC(=O)Nc3nc(-c4ccccc4)cs3)n2C)cc1`, which “viability” value is on record?
**A.** 92.9%

**Q.** Which “viability” value does the source give for `COc1ccc(-c2cc(C(F)F)n3ncc(C(=O)n4ccnc4C)c3n2)cc1` here?
**A.** 86.4%

Reference: PubChem BioAssay AID1045 (SRMLSC, 2008)
